High-throughput results (PubChem BioAssay)
Cruzain noTriton: qHTS Assay for Promiscuous and Specific Inhibitors of Cruzain (without detergent); Cruzipain (Trypanosoma cruzi), P25779; purified cruzain, Z-FR-AMC fluorescence, no detergent; Potency, µM, without a hit: max response, negative = inhibition, usual class: inhibitors; 200,000 tested, 2.3% active; AID 1476, 2009;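 note: plate controls were enzyme without inhibitor for no effect and buffer without enzyme for full effect; nearly all actives have a fitted effect of over 40% in size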
Target sequence (P25779 123-467 limits assumed): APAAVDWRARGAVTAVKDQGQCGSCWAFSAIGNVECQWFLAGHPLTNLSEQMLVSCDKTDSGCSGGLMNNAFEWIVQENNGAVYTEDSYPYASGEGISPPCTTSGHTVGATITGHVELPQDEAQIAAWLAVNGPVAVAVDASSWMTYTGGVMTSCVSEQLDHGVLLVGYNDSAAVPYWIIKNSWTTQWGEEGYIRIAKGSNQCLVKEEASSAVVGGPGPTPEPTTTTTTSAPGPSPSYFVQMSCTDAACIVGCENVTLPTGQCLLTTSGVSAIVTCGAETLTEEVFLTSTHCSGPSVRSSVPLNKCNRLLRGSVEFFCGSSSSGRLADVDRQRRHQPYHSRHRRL
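Purified cruzain at 1.5 nM, pre-incubated 15 min with compound at room temperature in 100 mM sodium acetate pH 5.5, 5 mM DTT, 0.00005% Triton X-100. Reaction started with 2 uM Z-FR-AMC; AMC fluorescence increase over 60 s gives rate.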
Cruzain Triton: qHTS Assay for Promiscuous and Specific Inhibitors of Cruzain (with detergent); 200,000 tested, 0.43% active; Potency, µM, for the others: max response, negative = inhibition, most hits filed as inhibitors; AID 1478, 2009; purified cruzain, Z-FR-AMC fluorescence, 0.01% Triton;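 note: plate controls were neutral wells for no effect and buffer without enzyme for full effect; nearly all actives have a fitted effect of over 40% in size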
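Detergent-containing run (0.01% Triton X-100) in acetate buffer pH 5.5 with 5 mM DTT: enzyme at 1.5 nM final, 15 min compound preincubation at room temperature, then 2 uM Z-FR-AMC substrate. Activity taken as 60 s fluorescence increase at 360/450 nm.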
Papain counter: qHTS Assay for Inhibitors of Papain: Counterscreen for Cruzain Assay. shares compounds with Cruzain Triton. purified papain, Z-FR-AMC fluorescence cleavage. Potency, µM, inactives show max response, negative = inhibition, hits mostly inhibitors. 410 tested, 41% active;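 note: 0% = no-compound wells and -100% = no-enzyme wells; nearly all actives have a fitted effect of over 35% in size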
Target sequence (P00784 whole entry, looked up): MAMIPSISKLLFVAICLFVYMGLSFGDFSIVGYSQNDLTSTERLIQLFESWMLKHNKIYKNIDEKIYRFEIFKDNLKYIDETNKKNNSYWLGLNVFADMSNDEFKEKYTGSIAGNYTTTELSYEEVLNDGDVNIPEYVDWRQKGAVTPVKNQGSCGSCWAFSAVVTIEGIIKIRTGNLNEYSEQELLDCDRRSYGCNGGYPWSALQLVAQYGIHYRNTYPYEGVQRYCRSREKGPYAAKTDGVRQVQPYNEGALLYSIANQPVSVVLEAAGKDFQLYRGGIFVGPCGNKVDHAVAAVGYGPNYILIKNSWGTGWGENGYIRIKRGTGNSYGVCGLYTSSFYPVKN
* hit, by the source's call; ? = inconclusive; · = no result shown. Only some compounds are listed: those with a hit (about 2.5% of all), similar ones and a draw of the others. Calls come from the whole dose curve; as a rule, active = well fitted curve in the direction sought with a large enough effect; inconclusive = small, poorly fitted or top-dose-only effect, or another doubt; inactive = no such curve, though single readings can be large; an effect the other way counts as inactive or inconclusive. Potency is the fitted concentration of half-maximal effect.

SMILES | Cruzain noTriton | Cruzain Triton | Papain counter
CCC(Sc1nc(-c2ccccc2)[nH]c1S(=O)(=O)c1ccc(C)cc1)C(=O)O (stereo unspecified) | 3.3% | -5.5% | ·
O=C(NCCc1nc2ccccc2n1CCOc1ccc2ccccc2c1)C1CCCCC1 | · | · | -4.7%
N#Cc1nc(N2CCCC2)nc(N(c2ccccc2)c2ccccc2)n1 | · | · | 2µM*
O=C1NC(=S)S/C1=C\c1ccc(SCc2ccccc2)o1 | -15.9% | -21.7% | ·
CCOCCCn1c(=N)c(S(=O)(=O)c2ccc(C)cc2)cc2c(=O)n3ccccc3nc21 | -8.3% | -7.3% | ·
Cc1ccc(Cl)cc1NC(=O)COC(=O)c1ccc(COc2ccc3c(C)cc(=O)oc3c2)cc1 | 7.94µM* | -1.4% | ·
CC1=C(C(N)=O)C(c2cccc(F)c2)n2nc(SCc3ccccc3)nc2N1 (stereo unspecified) | ? | 0.4% | ·
Cc1ccc(-c2ccc(=O)n(CC(=O)NC(C)c3ccccc3)n2)cc1 (stereo unspecified) | 3.5% | 1.1% | ·
CC(=O)c1nnn(-c2nc(N)nc(N(c3ccccc3)c3ccccc3)n2)c1C | ? | -4.5% | ·
O=C(NCCCc1nc2ccccc2n1CCOc1ccccc1)C1CCCCC1 | · | · | 0.4%
CCOc1ccc(C(=O)c2c(N)c(-c3nc(-c4ccc5c(c4)OCO5)cs3)c3ccccn23)cc1 | -18.6% | -1.7% | ·
N#Cc1nc(N)nc(N2CCCCC2)n1 | · | · | 5.01µM*
Cc1cc(C)c(C#N)c(OCC(=O)c2ccccc2)n1 | -5.7% | -5.6% | ·
COc1cc2cc(CN(Cc3nnnn3Cc3ccco3)C3CCCCC3)c(=O)[nH]c2cc1OC | 7.94µM* | 7.08µM* | 28.2µM*
Cc1ccc(N2CC(NC(=O)c3ccc(S(=O)(=O)N(C)C)cc3)CC2=O)cc1C (stereo unspecified) | 15.0% | -1.1% | ·
CCOC(=O)C1CCN(c2ncnc3c2c(-c2ccccc2)cn3-c2ccc(Cl)cc2)CC1 | -19.1% | 0.4% | ·
COc1ccc(-c2cn3c(n2)sc2cc(C(=O)NCc4cccs4)ccc23)cc1 | 2.7% | -4.4% | ·
CCCCNC(=O)C(CC)n1c(SCc2cccc(F)c2)nc2ccncc21 (stereo unspecified) | · | · | -10.2%
COc1cccc(CNC(=O)c2ccc3c(c2)N(Cc2ccc(F)cc2Cl)C(=O)c2ccccc2S3)c1 | 12.6µM* | 1.0% | 6.6%
C/C(=N\NC(=S)NCCc1ccccc1)c1ccc(C)cc1 | -11.6% | -8.2% | ·
C=C[C@]1(C)Cc2occ(C)c2C[C@H]1C(=C)C(=O)O | -4.2% | 0.5% | ·
CC(=O)Nc1c(C)nn(-c2ccccc2)c1N1CCC(C(=O)NCc2cccc(Cl)c2)CC1 | ? | -13.9% | ·
CCNc1nc(C#N)nc(N2CCCCC2)n1 | · | · | 2.51µM*
O=C(Nc1nc(-c2cc(Cl)sc2Cl)cs1)c1cccs1 | ? | -4.6% | ·
COc1ccc(-c2ccc(-c3nnc(-c4cc(OC)ccc4OC)o3)cc2)cc1 | 25.1µM* | ? | 11.2µM*
SMILES | Cruzain noTriton | Cruzain Triton | Papain counter
CCCOc1ccc(NC(=O)CC2C(=O)N(c3ccc(Cl)cc3)C(=O)N2CCc2ccncc2)cc1 (stereo unspecified) | 20.2% | -7.1% | ·
Cc1ccc(OCC(=O)Nc2c(C(=O)c3ccc(Cl)cc3)oc3ccccc23)cc1C | 1.5% | 0.6% | ·
CCS(=O)(=O)N1CCc2cc(C(=O)Nc3cc(OC)c(Cl)cc3OC)ccc21 | -11.1% | -6.5% | ·
COc1cc(/C=C/c2ccc3cccc(OC)c3n2)c(OC(C)=O)c([N+](=O)[O-])c1 | ? | -3.9% | ·
CC(=O)OC1(C(F)(F)F)Oc2ccccc2NC1=O (stereo unspecified) | 1.26µM* | 0.891µM* | 7.94µM*
O=C(CNC(=O)C1CCCCC1)OCC(=O)c1ccccc1 | · | · | 15.8µM*
COC(=O)CSc1nc2ccc(NC(=O)CSc3nnnn3Cc3ccccc3)cc2s1 | 6.6% | -11.4% | ·
CC(C)c1ccc(S(=O)(=O)c2nnn3c2nc(N2CCN(C)CC2)c2sccc23)cc1 | 3.2% | -0.1% | ·
Cc1cc(C)c(NC(=O)Cn2nnc(-c3ccccc3)n2)c(C)c1 | -0.2% | 0.6% | ·
Cc1ccc2c(c1)NC(c1cccnc1)=NC(c1ccc(F)cc1)=N2 | 4.6% | -3.7% | ·
O=C(NCCCc1nc2ccccc2n1CCCOc1ccccc1)C1CCCCC1 | · | · | 10.1%
Cc1ccc(OCC(=O)NC(=S)Nc2ccc3c4c(cccc24)CC3)cc1 | ? | -11.8% | ·
CCOc1ccc(NC(=O)Cn2nc(Cc3cccnc3)c3ccccc3c2=O)cc1 | -8.4% | -1.4% | ·
COc1ccc(-c2oc3ncn4nc(Cc5ccccc5)nc4c3c2-c2ccc(OC)cc2)cc1 | 10µM* | -9.9% | ·
CCOC(=O)c1cnc(-n2nc(C)cc2C)nc1NC | 15.3% | 0.3% | ·
COc1ccc2nc(SCC(=O)N3CCCCCC3)c(C#N)cc2c1 | -2.4% | -4.3% | ·
O=C(NC1CCCC1)C(c1ccsc1)N(CCc1ccccc1)C(=O)Cc1cccs1 (stereo unspecified) | ? | 0.5% | ·
CCOC(=O)O[C@]1(C(=O)COC(=O)CC)CC[C@@H]2[C@@H]3CCC4=CC(=O)C=C[C@@]4(C)[C@H]3[C@H](O)C[C@]21C | ? | 2.0% | ·
Cc1ccc(CN2CCCn3nc(C(=O)NCc4ccc(OC(C)C)cc4)cc3C2=O)cc1 | ? | -5.2% | ·
Oc1c(C(c2ccc(Cl)cc2Cl)N2CCN(Cc3ccccc3)CC2)sc2nc(-c3ccco3)nn12 (stereo unspecified) | 21.7% | -8.1% | ·
Cc1cccn2c(=O)cc(COc3cccc(NC(=O)c4cccc(Cl)c4)c3)nc12 | -10.3% | -0.8% | ·
COc1cc(S(=O)(=O)NCCc2c(C)[nH]c3ccc(C)cc23)ccc1Br | -15.7% | -10.9% | ·
COc1ccc(NC(=O)c2ccc3nc(CCc4ccccc4)oc3c2)cc1 | 15.6% | 5.7% | ·
Cc1ccc2[nH]c(=O)c(NC(N)=S)nc2c1 | 1.58µM* | 1.78µM* | 1.5%
CCN(CC)S(=O)(=O)c1ccc(OC)c(NC(=O)c2cc([N+](=O)[O-])ccc2Cl)c1 | -0.8% | 2.0% | ·
SMILES | Cruzain noTriton | Cruzain Triton | Papain counter
COc1cccc(C(=O)NC2=NCCS2)c1 | -5.0% | 0.3% | ·
O=S1(=O)c2ccccc2N=NN1Cc1ccc(Cl)c(Cl)c1 | ? | 22.4µM* | -14.9%
COc1cc(C(=O)COC(=O)CNC(=O)C2CCCCC2)cc(OC)c1OC | 2.51µM* | 2.24µM* | -27.7%
Cc1cc(C(F)(F)F)nn1CC(=O)Nc1cccnc1 | -5.6% | 0.9% | ·
Cc1oc(-c2ccc(C(=O)N(C)Cc3ccccc3)cc2)nc1CN1CCc2ccccc21 | 11.9% | -6.1% | ·
COC(=O)c1ccc(NC(=O)CCc2c(C)nc3c(c2C)c(=O)n(C)c(=O)n3C)cc1 | -1.9% | -1.2% | ·
COc1ccccc1N1CCN(C(=O)C2CCN(S(=O)(=O)c3cccs3)CC2)CC1 | ? | -2.0% | ·
CCCCNc1c2c(nc3c(-c4ccccc4)c(C)nn13)CCC2 | 7.94µM* | -12.4% | ·
CSc1nc(C)c(C(=O)Nc2ccccc2)c(C)c1C#N | -2.1% | -0.2% | ·
CCc1ccc(C(=O)c2cn(CC(=O)Nc3ccc4c(c3)OCO4)c3ccc(CC)cc3c2=O)cc1 | -6.7% | -1.0% | ·
CSc1nn(CC(=O)Nc2cc(C)ccc2C)c(N)c1S(=O)(=O)c1ccccc1 | -4.9% | -3.4% | ·
CCn1c(C)c(C)c2cc(C(=O)NCc3ccc(OC(C)C)cc3)ccc21 | -3.5% | -6.5% | ·
Cc1cc(OCC(=O)Nc2ccc(N3CCCC3)cc2)cc(C)c1Cl | 3.98µM* | ? | 3.3%
CCOC(=O)CSc1nc2cc(C(=O)NCc3ccco3)ccc2c(=O)n1C1CCCCC1 | ? | 0.4% | ·
